Laboratory results published in PubChem BioAssay AID1347426 (Functional Genomics Laboratory (NCATS/FGL), 2020).
In all, about 31,000 sequences went through this assay and about 1,400 (4.5%) were called active. Shown is part of a subset that was picked to be rich in actives. Values without a mark were called inactive.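 How the source made its calls: active means median seed-adjusted z-score above 1 or below -1; inactive means the rest.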

experiment: Novel Modifiers of Survival Motor Neuron (SMN) Protein: Gene Identification via Genome-wide siRNA Screen; conditions: HEK293T SMN2-luciferase reporter, siRNA knockdown, 72 h; actives lie on both sides;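 further: luminescence tracks full-length SMN protein made from the SMN2 reporter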
In short: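 siRNA screen, 10418 genes ×3 siRNAs; 1 pmol/well, lipid reverse transfection into HEK293T SMN2-luc reporter line. 72 h, 37 °C, 5% CO2; ONE-Glo readout. Data: neg-ctrl normalized, log10, MAD; hit = MAD >1.0 or < -1.0.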

Row | Sequence | median seed-adjusted z-score
1 | GAAUGAAUUCUCUACUCUATT against ERBB3 | -0.561
2 | CCAUGACAAUCAACGAGGATT against AMY2A | -0.266
3 | CGUCAUCCCUCAACAAGAATT against ATP2B2 | 1.37 (active)
4 | GGAGAUCUAUUCAAUGGGATT against SRPK1 | 0.37
5 | CCGUCAUGCACUUACCUUUTT against ADCY9 | 0.269
6 | GCACCGUCUAUGUCACCAUTT against GAL3ST3 | -0.54
7 | CCGUCACCAUCCUCAUCUATT against PORCN | 0.214
8 | CGGAGGUGACUGACAGAUATT against CAMKV | -0.193
9 | GAUGGACAUUGAUAGCGAUTT against DTX3L | 0.0785
10 | GGAUCUUCGUGAAGUAUUUTT against TRA2A | -0.187
11 | CAACUGCUACCUUAGCAUATT against RNF133 | 0
12 | GAGAGAAAAGGGUCACAAATT against GPR61 | 0
13 | GGUGUAUGCUGAGGUGAAATT against EIF2C1 | 0.215
14 | GAGCAGCUCUUAAGCAACATT against SAPS1 | 1.16 (active)
15 | CCAUUGAAGCUUGAGAGAATT against ZNF286A | 0.0368
16 | GCAUCAACUUUGUGCAUGATT against PLTP | 1.09 (active)
17 | CAAGCGGACCAGGACCUAUTT against CSDC2 | -0.321
18 | GUUUCUGAUUUAAUAGACATT against ZNF781 | 0.0307
19 | AGGAGAAUGUGAUCCGAGATT against TXNDC14 | -2.39 (active)
20 | GCCGAGCUCUUUAUCCUCUTT against TRHDE | 0.429
21 | CGUGUCCUGUCUGAACCAATT against ESCO2 | 0
22 | GAAAAACGAUGUAAGCAAUTT against ADH1A | 0.624
23 | GGAUAAUCGACACUCUGGATT against MATN3 | 0.0972
24 | GCUAGUCAAGGUUCCUAAATT against GTF2F2 | -1.14 (active)
25 | CUGUGAGAAUUGUUGCUCUTT against TRIP6 | 1.03 (active)
26 | AAACAAUCCGAAAAUAUGATT against KLK13 | 0.452
27 | GAAACUAUAUCCACAUCAATT against GIPR | 0.475
28 | GGAGUUACAUCAGACCUAUTT against MOGAT1 | 0.293
29 | GUGUGAUGGUUGUAAACGATT against ZMYM6 | -0.355
30 | CCACAAUAUCUCUAACAGATT against GUCY1A2 | -0.186
